# Source: PubChem BioAssay (Tox21)
# A number with no mark means an inactive call. Results filed as inconclusive are left out. A call without a number means that no potency is given here. Calls of active or inactive are those of the source. Unless noted, the call rests on the fitted dose curve.
# Tests used:
# [1] = Nuclear factor erythroid 2-related factor 2/antioxidant responsive element (Nrf2/ARE) small molecule agonists: qHTS cell viability counter screen in human keratinocytes (AID 1919968; active means well fitted curve in the direction sought with a large enough effect in the repeat runs; an effect the other way counts as inactive or inconclusive; further: nearly all actives have a fitted effect of over 55% in size; further: potency means the concentration at half of the fitted maximal effect)
# Procedure, shortened: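 In human HaCaT keratinocytes stably expressing an ARE-driven luciferase, compound exposure lasted 23 h at 37 C under 5% CO2. Viable cells are quantified with a protease-based fluorogenic reagent (CellTiter-Fluor) read 1 h after addition.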
# [2] = Nuclear factor erythroid 2-related factor 2/antioxidant responsive element (Nrf2/ARE) small molecule agonists: luciferase reporter gene qHTS assay in human keratinocytes (AID 1919969); further: nearly all actives have a fitted effect of over 35% in size
# [3] = biological target: Gonadotropin-releasing hormone receptor (Homo sapiens) (UniProt P30968); test: Human gonadotropin-releasing hormone receptor (GnRHR) small molecule agonists, calcium flux assay in GnRHR-HEK293 cells (AID 1920063); further: nearly all actives have a fitted effect of over 35% in size
# Chain of Gonadotropin-releasing hormone receptor (Homo sapiens) (P30968 whole entry, looked up): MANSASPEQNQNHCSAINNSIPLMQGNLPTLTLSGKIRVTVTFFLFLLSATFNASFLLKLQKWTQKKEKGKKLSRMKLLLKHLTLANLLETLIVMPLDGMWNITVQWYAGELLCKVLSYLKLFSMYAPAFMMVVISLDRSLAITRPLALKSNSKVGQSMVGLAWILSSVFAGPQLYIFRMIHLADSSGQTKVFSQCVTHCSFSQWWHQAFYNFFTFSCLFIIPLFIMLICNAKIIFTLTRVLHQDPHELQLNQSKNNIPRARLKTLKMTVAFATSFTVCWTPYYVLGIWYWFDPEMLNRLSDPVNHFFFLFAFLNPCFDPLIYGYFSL
# Procedure, shortened: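 Intracellular calcium rise is the read-out: engineered human GnRHR HEK293 cells, dye-loaded, are exposed to DMSO-dissolved compounds and fluorescence at Ex/Em 480/540 is tracked for 3 min.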
# [4] = biological target: KiSS-1 receptor (Homo sapiens) (UniProt Q969F8); test: Human kisspeptin (KISS1R) small molecule agonists, calcium flux assay in KISS1R-HEK293 cells (AID 1920064; active means well fitted curve in the direction sought with a large enough effect in the repeat runs; an effect the other way counts as inactive or inconclusive)
# Chain of KiSS-1 receptor (Homo sapiens) (Q969F8 whole entry, looked up): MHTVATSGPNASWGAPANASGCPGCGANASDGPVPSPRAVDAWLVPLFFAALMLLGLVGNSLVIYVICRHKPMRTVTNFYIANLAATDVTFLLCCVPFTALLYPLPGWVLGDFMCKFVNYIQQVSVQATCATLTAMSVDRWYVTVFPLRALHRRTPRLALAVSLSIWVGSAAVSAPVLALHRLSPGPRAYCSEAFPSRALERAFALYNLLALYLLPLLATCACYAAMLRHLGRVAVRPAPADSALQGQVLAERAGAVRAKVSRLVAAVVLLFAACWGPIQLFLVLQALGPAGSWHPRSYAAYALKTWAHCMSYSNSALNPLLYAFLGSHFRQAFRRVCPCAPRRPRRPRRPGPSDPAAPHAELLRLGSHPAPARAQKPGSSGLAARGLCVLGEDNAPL
# Procedure, shortened: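 Concentration-response testing used 15 concentrations in triplicate on human KISS1R-expressing HEK293 cells. Calcium-dependent fluorescence (Ex/Em 480/540) was followed kinetically for 3 min after compound transfer.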
# [5] = G protein-coupled receptor (GPCR) small molecule agonists, calcium flux assay: HEK293 wild type cell line counter screen (AID 1920065)
# Procedure, shortened: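 Fluorescence intensity signals activation. After overnight (18 h) culture and a 1 h calcium dye load at 37 C, compounds are added by pin tool and the plate read at 480/540 nm for 3 min in 1 s steps.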
# [6] = p53 small molecule agonists, cell-based qHTS assay with rat liver microsomes (AID 1963578)
# Procedure, shortened: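 Read-out is beta-lactamase reporter fluorescence (LiveBLAzer, 2 h, room temperature, dark) in p53RE-bla cells treated 16 h at 37 C with compound, rat liver microsomes and NADPH, both 0.5 mg/mL final.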
# [7] = p53 small molecule agonists, cell-based qHTS assay with human liver microsomes: qHTS cell viability counter screen (AID 1963579); further: nearly all actives have a fitted effect of over 45% in size
# Procedure, shortened: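 Cells carrying the p53 response-element beta-lactamase reporter are treated for 16 h at 37 C with test compounds in the presence of human liver microsomes and NADPH (both 0.5 mg/mL final); ATP-based CellTiter-Glo luminescence then reports viability.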
# [8] = p53 small molecule agonists, cell-based qHTS assay with rat liver microsomes: qHTS cell viability counter screen (AID 1963580); further: nearly all actives have a fitted effect of over 45% in size
# Procedure, shortened: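 Luminescent ATP readout (CellTiter-Glo, 30 min at room temperature) reports viability of p53RE-bla HCT-116 cells after 16 h at 37 C with test compounds under metabolic activation by rat liver microsomes and NADPH at 0.5 mg/mL final each.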
# [9] = p53 small molecule agonists, cell-based qHTS assay: qHTS cell viability counter screen (AID 1963581); further: nearly all actives have a fitted effect of over 45% in size
# Procedure, shortened: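 Luminescence from CellTiter-Glo, reflecting ATP content, serves as the cytotoxicity measure; it is taken after the 2 h reporter substrate step in HCT-116 p53RE-bla cells dosed for 16 h at 37 C.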
# [10] = p53 small molecule agonists, cell-based qHTS assay (AID 1963582; active means well fitted activation curve with a large enough effect in the signal ratio in the repeat runs, not every such curve was filed as active; the % refers to the signal ratio)
# Procedure, shortened: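 After plating, p53RE-bla cells sat 5 h in the incubator; compounds or DMSO vehicle were pinned in; a 16 h incubation at 37 C followed; FRET substrate was added and, 2 h later at RT, fluorescence was measured.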
# [11] = biological target: 5-hydroxytryptamine receptor 2A (Homo sapiens) (UniProt P28223); test: 5-hydroxytryptamine receptor 2A (HTR2A) small molecule antagonists, cell-based qHTS assay (AID 1963586); further: nearly all actives have a fitted effect of over 45% in size
# Chain of 5-hydroxytryptamine receptor 2A (Homo sapiens) (P28223 whole entry, looked up): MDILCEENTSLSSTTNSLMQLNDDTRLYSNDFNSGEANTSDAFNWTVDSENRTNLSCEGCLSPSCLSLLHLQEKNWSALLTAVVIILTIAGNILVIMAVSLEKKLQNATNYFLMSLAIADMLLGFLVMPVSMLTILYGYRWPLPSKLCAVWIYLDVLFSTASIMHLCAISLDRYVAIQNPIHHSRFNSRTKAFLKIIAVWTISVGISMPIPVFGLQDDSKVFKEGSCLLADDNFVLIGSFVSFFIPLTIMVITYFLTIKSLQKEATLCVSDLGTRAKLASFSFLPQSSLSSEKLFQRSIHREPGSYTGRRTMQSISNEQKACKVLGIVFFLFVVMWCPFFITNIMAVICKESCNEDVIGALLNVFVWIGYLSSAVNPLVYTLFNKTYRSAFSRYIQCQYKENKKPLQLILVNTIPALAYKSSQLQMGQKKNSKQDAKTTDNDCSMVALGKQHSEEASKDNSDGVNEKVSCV
# Procedure, shortened: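 CHO cells stably expressing human HTR2A were plated for 18 h at 37 C, then loaded with calcium dye for 1 h. Compounds were preincubated 5 min at room temperature before DOI (4 nM solution) was added. Kinetic fluorescence was read for 3 min.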
# [12] = biological target: 5-hydroxytryptamine receptor 2A (Homo sapiens) (UniProt P28223); test: 5-hydroxytryptamine receptor 2A (HTR2A) small molecule agonists, cell-based qHTS assay (AID 1963587); further: nearly all actives have a fitted effect of over 30% in size
# Procedure, shortened: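 HTR2A-CHO cells, plated 18 h at 37 C/5% CO2, dye-loaded 1 h at 37 C; compounds in DMSO added by pin tool (agonist mode). Intracellular calcium flux read as kinetic fluorescence on FDSS over 2 min at 1 s intervals.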
# [13] = biological target: Muscarinic acetylcholine receptor M1 (Homo sapiens) (UniProt P11229); test: Cholinergic receptor muscarinic 1 (CHRM1) small molecule antagonists, cell-based qHTS assay (AID 1963588); further: nearly all actives have a fitted effect of over 40% in size
# Chain of Muscarinic acetylcholine receptor M1 (Homo sapiens) (P11229 whole entry, looked up): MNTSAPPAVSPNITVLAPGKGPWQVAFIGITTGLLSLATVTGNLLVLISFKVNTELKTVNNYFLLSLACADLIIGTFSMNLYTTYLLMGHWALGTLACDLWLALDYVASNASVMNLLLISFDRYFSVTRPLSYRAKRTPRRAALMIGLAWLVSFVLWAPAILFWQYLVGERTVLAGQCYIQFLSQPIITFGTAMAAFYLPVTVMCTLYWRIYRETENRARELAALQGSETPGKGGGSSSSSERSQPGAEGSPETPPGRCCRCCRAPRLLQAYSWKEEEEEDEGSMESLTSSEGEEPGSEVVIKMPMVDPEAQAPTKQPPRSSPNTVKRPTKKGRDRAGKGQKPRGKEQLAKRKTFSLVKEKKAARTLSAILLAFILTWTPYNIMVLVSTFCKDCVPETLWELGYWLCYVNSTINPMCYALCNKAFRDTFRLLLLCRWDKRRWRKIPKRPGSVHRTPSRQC
# Procedure, shortened: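 Compounds were tested at 15 concentrations in three independent runs. Dye-loaded CHRM1-CHO cells were exposed 5 min at room temperature before stimulation by acetylcholine added at 50nM. Intracellular calcium was read kinetically on FDSS for 3 min.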
# [14] = biological target: Muscarinic acetylcholine receptor M1 (Homo sapiens) (UniProt P11229); test: Cholinergic receptor muscarinic 1 (CHRM1) small molecule agonists, cell-based qHTS assay (AID 1963589); further: nearly all actives have a fitted effect of over 35% in size
# Procedure, shortened: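 Fluorescent calcium dye reports M1 activation in stably transfected CHO cells. Compounds, 15 concentrations, added after 1 h dye loading at 37 C; kinetic reading at 1 sec intervals.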
# [15] = cAMP Responsive Elements (CRE) small molecule agonists, cell-based qHTS assay (AID 1963590)
# Procedure, shortened: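 Compound exposure lasted 3 h at 37 C/5% CO2 in CRE-bla HEK 293T cells grown in assay medium with 10% dialyzed FBS and 25 mM HEPES. Reporter signal came from LiveBLAzer B/G FRET substrate, 2 h, room temperature.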
# [16] = cAMP Responsive Elements (CRE) small molecule antagonists, cell-based qHTS assay (AID 1963591; active means well fitted inhibition curve with a large enough effect in the signal ratio in the repeat runs, not every such curve was filed as active; the % refers to the signal ratio)
# Procedure, shortened: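 Stimulation used NKH477 at a final 0.25 uM for 3 h in compound-treated CRE-bla HEK293T cells, seeded 18 h beforehand. Reporter activity was measured with LiveBLAzer B/G FRET substrate after 2 h at room temperature.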
# [17] = biological target: Beta-2 adrenergic receptor (Homo sapiens) (UniProt P07550); test: Adrenergic beta2 receptor (ADRB2) small molecule antagonists, cell-based qHTS assay (AID 1963592); further: series mostly up to about 92 µM; nearly all actives have a fitted effect of over 50% in size
# Chain of Beta-2 adrenergic receptor (Homo sapiens) (P07550 whole entry, looked up): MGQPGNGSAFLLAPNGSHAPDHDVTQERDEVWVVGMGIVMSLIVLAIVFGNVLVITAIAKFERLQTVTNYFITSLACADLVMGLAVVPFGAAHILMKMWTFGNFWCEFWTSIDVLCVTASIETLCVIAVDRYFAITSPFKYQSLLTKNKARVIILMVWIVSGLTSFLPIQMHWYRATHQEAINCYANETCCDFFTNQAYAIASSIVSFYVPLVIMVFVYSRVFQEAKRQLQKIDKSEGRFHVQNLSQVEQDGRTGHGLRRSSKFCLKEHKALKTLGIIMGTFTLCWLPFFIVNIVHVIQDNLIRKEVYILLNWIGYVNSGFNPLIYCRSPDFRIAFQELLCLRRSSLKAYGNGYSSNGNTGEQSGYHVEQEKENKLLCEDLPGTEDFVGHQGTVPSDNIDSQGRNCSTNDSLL
# Procedure, shortened: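 Assay format: CHO-ADRB2 cells, 18-20hr seeding at 37C/5% CO2, then compound plus 1nM isoproterenol agonist mix for 0.5hr RT. Homogeneous time-resolved fluorescence cAMP detection after 1hr, expressed as 665/615 nm ratio.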
# [18] = biological target: D(2) dopamine receptor (Homo sapiens) (UniProt P14416); test: Dopamine D2 receptor (DRD2) small molecule agonists, cell-based qHTS assay (AID 1963594); further: nearly all actives have a fitted effect of over 35% in size
# Chain of D(2) dopamine receptor (Homo sapiens) (P14416 whole entry, looked up): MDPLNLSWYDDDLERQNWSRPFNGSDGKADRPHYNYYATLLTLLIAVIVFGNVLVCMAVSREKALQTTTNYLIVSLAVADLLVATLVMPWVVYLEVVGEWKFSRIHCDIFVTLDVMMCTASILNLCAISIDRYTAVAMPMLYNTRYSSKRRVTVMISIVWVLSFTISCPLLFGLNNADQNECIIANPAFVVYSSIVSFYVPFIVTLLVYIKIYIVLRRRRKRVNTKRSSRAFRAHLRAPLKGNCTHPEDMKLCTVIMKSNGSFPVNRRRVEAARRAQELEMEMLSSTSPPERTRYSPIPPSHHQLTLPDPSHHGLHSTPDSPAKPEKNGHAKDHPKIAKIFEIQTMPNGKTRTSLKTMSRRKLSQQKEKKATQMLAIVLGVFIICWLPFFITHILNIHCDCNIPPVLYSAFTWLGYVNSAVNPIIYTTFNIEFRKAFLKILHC
# Procedure, shortened: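 HEK293 cells stably expressing DRD2 were cultured 24 h at 37 C, then given Ro20-1724 (0.1 mM final) and compounds for 10 min at room temperature. NKH477 (200nM) was then added for 30 min. cAMP was read by HTRF.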
# [19] = biological target: D(2) dopamine receptor (Homo sapiens) (UniProt P14416); test: Dopamine D2 receptor (DRD2) small molecule antagonists, cell-based qHTS assay (AID 1963595; active means well fitted inhibition curve with a large enough effect in the signal ratio in the repeat runs, with a control signal flat; the % refers to the signal ratio)
# Procedure, shortened: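 In this cell-based antagonist screen, compounds act for 10 min at room temperature before a 30 min challenge with 12 nM quinpirole and 200 nM NKH477. cAMP is quantified by HTRF competition in DRD2-HEK293 cells containing 0.1 mM Ro20-1724.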
SMILES,Potency [1],Potency [2],Potency [3],outcome [4],outcome [5],Potency [6],Potency [7],Potency [8],Potency [9],Potency [10],Potency [11],Potency [12],Potency [13],Potency [14],Potency [15],Potency [16],Potency [17],Potency [18],Potency [19]
CCCCCCCC1CCCC1=O (stereo unspecified),inactive,inactive,inactive,inactive,inactive,inactive,inactive,inactive,inactive,inactive,inactive,inactive,inactive,inactive,inactive,inactive,inactive,inactive,inactive
CCOC(=O)c1ccc(NC(=O)CN2CCCCC2)cc1,inactive,inactive,inactive,inactive,inactive,inactive,inactive,inactive,inactive,–,inactive,inactive,inactive,inactive,inactive,–,inactive,inactive,–
CCCCCCCC(C)=O,inactive,inactive,inactive,inactive,inactive,inactive,inactive,inactive,inactive,inactive,inactive,inactive,inactive,inactive,inactive,inactive,–,–,inactive
COCCCCCCCCOCCC[Si](C)(O[Si](C)(C)C)O[Si](C)(C)C,61.1 µM (active),inactive,inactive,inactive,inactive,inactive,inactive,inactive,inactive,–,–,inactive,inactive,–,–,–,inactive,inactive,inactive
